Compound activity: PubChem, National Center for Advancing Translational Sciences (NCATS)
BAZ2B block: blocks human BAZ2B; Potency, µM (series often up to 114 µM), most hits filed as inhibitors; AID 504333; actives 4.4% (n = 360,000); AlphaScreen BAZ2B-H3K14Ac peptide displacement; note: nearly all actives have a fitted effect of over 60% in size
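Inhibition is scored as reduced AlphaScreen emission. The BAZ2B/b-H3(5-23)K14Ac complex (50 nM each) in PBS pH 7.4, 0.01% Tween-20 meets compound (up to 110 uM) for 30 min at RT before bead addition.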
HP1b binding inh: HP1-beta chromodomain-methylated histone interaction inhibition; P83916; AlphaScreen HP1-beta / biotin-H3K9me3 peptide binding; Potency, µM (highest dose often 114 µM), usual class: inhibitors; actives 0.56% (n = 390,000); note: nearly all actives have a fitted effect of over 70% in size
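AlphaScreen: HP1-beta (50 nM) preformed 30 min with biotin-H3(1-18)K9me3 peptide (50 nM) in PBS pH 7.4, 0.01% Tween-20. Compound added for 30 min at RT, then streptavidin donor/nickel chelate acceptor beads (10 ug/mL) for 30 min.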
Sfp PPTase inh: blocks B. subtilis Sfp PPTase activity; Biochemical Sfp PPTase activity, qHTS; actives 3.5% (n = 310,000); Q9F4F7; Potency, µM, usual class: inhibitors;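 note: the enzyme is Sfp with the accession as filed and its product quenches rhodamine fluorescence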
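Step 1, compound plus 15 nM Sfp-PPTase, 15 min, room temperature. Step 2, add rhodamine-CoA (5 uM) and BHQ-2-YbbR (12.5 uM). Step 3, read 525/598 nm fluorescence at 0 and 30 min.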
JMJD2A Tudor: JMJD2A Tudor domain (human) inhibition; AlphaScreen JMJD2A-Tudor / H3K4me3 peptide binding; Potency, µM (series often up to 114 µM), usual class: inhibitors; actives 4.4% (n = 390,000); AID 504339; note: nearly all actives have a fitted effect of over 50% in size
G9a block: inhibitors of human histone lysine methyltransferase G9a; G9a H3K9 monomethylation, AlphaScreen, 2 h; Potency, µM (top dose mostly 102 µM), actives largely listed as inhibitors; actives 8.8% (n = 350,000); AID 504332; Q96KQ7; note: nearly all actives have a fitted effect of over 75% in size
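AlphaScreen read-out: biotin-H3K9 peptide (500 nM) methylation by 20 nM enzyme with 20 uM SAM, 2 h at room temperature after 15 min compound preincubation; anti-monomethyl H3K9 antibody plus donor/acceptor beads, 10 min dark.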
PLK1 PBD block: inhibitors of human PLK1 polo-box domain binding; Plk1 PBD binding of FITC phosphopeptide, fluorescence polarization; Potency, µM, actives largely listed as inhibitors; actives 2.8% (n = 360,000); note: series mostly up to about 57 µM; nearly all actives have a fitted effect of over 65% in size
Target sequence (P53350 whole entry, looked up, the tested form may be a part): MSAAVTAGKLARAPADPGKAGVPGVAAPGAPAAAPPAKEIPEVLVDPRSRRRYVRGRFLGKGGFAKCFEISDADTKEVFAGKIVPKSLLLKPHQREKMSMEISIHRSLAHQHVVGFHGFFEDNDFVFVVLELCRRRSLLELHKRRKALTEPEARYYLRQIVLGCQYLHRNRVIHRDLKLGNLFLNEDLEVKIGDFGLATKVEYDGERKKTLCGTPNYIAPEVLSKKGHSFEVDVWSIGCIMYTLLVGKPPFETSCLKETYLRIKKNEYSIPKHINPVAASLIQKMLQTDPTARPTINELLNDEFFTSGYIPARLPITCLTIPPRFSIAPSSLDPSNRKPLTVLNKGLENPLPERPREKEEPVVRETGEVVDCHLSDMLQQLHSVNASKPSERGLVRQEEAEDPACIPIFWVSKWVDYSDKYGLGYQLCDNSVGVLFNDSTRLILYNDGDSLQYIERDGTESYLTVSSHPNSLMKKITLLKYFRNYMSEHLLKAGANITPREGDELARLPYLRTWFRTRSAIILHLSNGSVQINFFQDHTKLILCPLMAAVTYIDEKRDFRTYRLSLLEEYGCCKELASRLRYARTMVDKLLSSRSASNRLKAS
A number is an active result; i = inactive; ? = inconclusive; nt = no result shown; ! = a repeat was not active; [ ] = remark or other dose. The list is not random: actives were taken first. Their share in the collection is about 12%. Calls come from the whole dose curve; as a rule, active = well fitted curve in the direction sought with a large enough effect; inconclusive = small, poorly fitted or top-dose-only effect, or another doubt; inactive = no such curve, though single readings can be large; an effect the other way counts as inactive or inconclusive.

SMILES	BAZ2B block	HP1b binding inh	Sfp PPTase inh	JMJD2A Tudor	G9a block	PLK1 PBD block
O=C(CCCSc1nc2ccccc2[nH]1)NCc1ccccc1Cl	i	?	i	i	35.5µM	i
CCCCc1cc(-c2n[nH]c(=S)o2)c2ccccc2n1	?	i	i	i	4.47µM	?
Cc1ccc(-c2nc3ccccn3c2NCc2ccc3c(c2)OCO3)cc1	?	?	?	100µM	?	i
S=C(NCc1ccccc1)NCc1ccccc1Cl	i	i	i	i	i	i
COc1cc(/C=N/NC(=S)N/N=C/c2cc(OC)c(OC)c(OC)c2)cc(OC)c1OC	i	i	i	?	?	i
Cc1ccccc1NC(=S)Nn1cnnc1	?	?	22.4µM	i	nt	15µM
COc1ccccc1C1CC(c2cccs2)=NN1C(=O)CCC(=O)O (configuration not stated)	i	i	i	i	i	i
COc1ccc(N2C(=O)c3ccc(C(=O)OC(C)C)cc3C2=O)cc1	i	?	i	?	i	2.7µM
COCCOC(=O)C1=C(C)OC(N)=C(C#N)C1c1cc2cccc(C)c2nc1Cl (configuration not stated)	50.1µM	i	?	i	nt	i
O=C(COC(=O)c1ccccn1)Nc1nc(-c2cccc([N+](=O)[O-])c2)cs1	56.2µM	i	i	i	i	i
O=C(NCc1cccnc1)C(=O)Nc1nccs1	nt	nt	i	nt	?	nt
COc1ccccc1NC(=O)C1=C(C)NC(SCC(=O)c2ccccc2)=C(C#N)C1c1ccco1 (configuration not stated)	i	i	?	i[11.4 µM]	?	?
COc1ccc(C2(C(=O)NCCc3ccccc3)CCCC2)cc1OC	i	i	i	i	i[2.33 µM]	i
O=C(CSc1ncc(C(F)(F)F)cc1Cl)N1CCNC1=O	nt	i	nt	i	nt	27µM
COc1cc([N+](=O)[O-])cc(/C=N/NC(=O)C(C)Nc2cccc3ccccc23)c1O (configuration not stated)	44.7µM	i	i	?	44.7µM	i
COc1ccc(CN(C)Cc2c(O)ccc3cc(Br)ccc23)cc1OC	?	i	i	i	25µM	?
COc1cccc(C(=O)NCC(=O)OCC(=O)NC2CCCCC2)c1	nt	i	nt	i	nt	i
COc1ccc(C2/C=C\CN(C(=O)C3CC3)C(C)C(=O)N2Cc2ccc(F)cc2)cc1 (configuration not stated)	nt	i	i	i	nt	nt
O=S1(=O)N=C(Oc2ccccc2-c2ccccc2)c2ccccc21	nt	nt	nt	i	nt	nt
CC1CCC(C(C)C)C(OC(=O)COC(=O)c2ccc(N)cc2)C1 (configuration not stated)	i	i	i	i	?	i
CSc1ccccc1C(=O)N1CCC(n2nccc2NC(=O)C(C)(C)C)CC1	i	i	i	i	i	i
CCOC(=O)COc1c(Cl)cc(/C=C2\N=C(C)OC2=O)cc1OC	nt	i	nt	i	nt	i
CC1CCN(c2ccc(NC(=O)Cc3ccccc3)cc2)CC1	i	i	i	i	nt	i
COc1ccc(Br)cc1CNCCSc1nnnn1C	i	i	i	i	56µM	i
CCc1ccccc1NC(=O)CC(NCc1ccccc1)C(=O)O (configuration not stated)	i	i	i	?	28.2µM	i
SMILES	BAZ2B block	HP1b binding inh	Sfp PPTase inh	JMJD2A Tudor	G9a block	PLK1 PBD block
CCN(CC)c1ccc(/C=N/N2CCN(Cc3ccccc3)CC2)cc1	14µM	?	i	22µM	10µM	i
O=[N+]([O-])c1ccc(Cl)c(CN2CCCCCC2)c1	56.2µM	?	i	1.26µM	25.1µM	i
CCCCOc1cccc(C(=O)O)c1	i	i	i	i	i[12.7 µM]	i
COC(=O)c1ccc(/C=C(\C#N)c2ccccn2)cc1	i	i	i	i	i	i
COc1c(N2CCN(C(=S)NCc3ccccc3)C(C)C2)c(F)cc2c(=O)c(C(=O)O)cn(C3CC3)c12 (configuration not stated)	79µM	i	i	56µM	i	?
Cc1c(C(=O)NCc2ccc(F)cc2)sc(=O)n1Cc1ccccc1F	nt	nt	nt	nt	nt	i
CCCCN(CCCNC(=O)c1cc(Nc2ccc(OC)c(OC)c2)nc2ccccc12)c1ccccc1	nt	i	nt	?	i	nt
O=S(=O)(c1cccc2nsnc12)N1CCN(C/C=C\c2ccccc2)CC1	?	i	i	?	50µM	i
Cc1cccc(NC(=O)c2cn(-c3ccccc3)nc2-c2ccccc2)c1C	i	i	nt	i	i	nt
Cc1ccc(S(=O)(=O)Nc2nc3n(n2)C(c2ccccc2Cl)C=C(c2ccccc2)N3)cc1 (configuration not stated)	i	i	nt	i	?	nt
CC(=O)Nc1cccc(-c2ccnc3c2CC(C(=O)NCCc2ccccc2)O3)c1 (configuration not stated)	nt	nt	nt	nt	nt	i
O=C1CCCc2c1cc(C(=O)Nc1ccc(Br)cn1)c(=O)n2-c1ccccc1	i	i	?	79.4µM	i[12.7 µM]	i
Cc1cc(C)c(C)c(S(=O)(=O)N2C(=S)NC(=O)C2C(C)C)c1C (configuration not stated)	i	?	i	i	?	27µM
Cc1c(Cl)cccc1NC(=S)NNc1ncc(C(F)(F)F)cc1Cl	i	i	i	i	70.8µM	i
Nc1ncnc2oc(-c3ccoc3)c(-c3ccco3)c12	nt	56µM	nt	50µM	nt	nt
COc1ccc(-c2csc(C(NC(C)=O)c3ccccc3)n2)cc1 (configuration not stated)	nt	nt	nt	nt	nt	i
COC(=O)c1ccc(/C=C2/SC(=S)N(CCCC(=O)Nc3ccccn3)C2=O)cc1	i	?	i	i	i	i
Cc1ccc(C(=O)Nc2ccc(C(=O)N/N=C/c3cccnc3)cc2)cc1	i	?	i	?	79µM	i
CCOC(=O)C1=NS(=O)(=O)NC(C)=C1	nt	i	nt	56.2µM	nt	i
Cc1ccc(-c2n[nH]c(=O)c3ccccc23)cc1S(=O)(=O)Nc1ccc(F)cc1	i	i	i	i	i	i
COC(=O)CNC(=O)CCC(=O)N1CCN(C(c2ccccc2)c2ccccc2)CC1	i	i	i	i	i	i
CC1CCN=C(N)S1 (configuration not stated)	nt	i	nt	i	3.16µM	i
CCn1c(C2CC(=O)N(c3cc(C)cc(C)c3)C2)nc2ccccc21 (configuration not stated)	i	i	i	i	i	i
N#CCC(=O)Nc1ccc(C(=O)OCC(=O)c2ccc3c(c2)OCCO3)cc1	i	i	i	18µM	i	12µM
CC(C)[C@H](NC(=O)[C@H](CC(=O)O)NC(=O)CNC(=O)[C@@H](N)CCCN=C(N)N)C(=O)O	nt	nt	i	nt	nt	nt
CC(C)Cn1c(=O)c2ccccc2n2c(-c3ccc(Br)cc3)nnc12	i	i	nt	?	i	nt
CCOC(=O)C1(Cc2cccc(Cl)c2)CCCN(C(=O)CCN2CCCC2=O)C1 (configuration not stated)	i	nt	i	nt	i	nt
